This note sets out measurements from PubChem BioAssay (NCATS).

Results filed as inconclusive are left out. A number with no mark means an inactive call. Calls of active or inactive are those of the source. Calls come from the whole dose curve; as a rule, active = well fitted inhibition curve with a large enough effect in the repeat runs; inconclusive = weak or mixed curves; inactive = no such curve, though single readings can be large or run the other way.
% is set by controls: 0 for no effect and ±100 for the full control effect; potency is the fitted concentration of half-maximal effect.

In this assay the target is Cytochrome P450 2C9 (Homo sapiens) (UniProt P11712). Nature of the assay: Cytochrome P450 family 2 subfamily C member 9 (CYP2C9) small molecule antagonists: luciferase biochemical (cell-free) qHTS assay (AID 1645842). Note: nearly all actives have a fitted effect of over 55% in size. Particulars: P450-Glo CYP2C9 enzyme assay, luciferin luminescence; series mostly up to 57.4 µM; activity change, negative = inhibition: at the top concentration. The gist of the method: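 P450-Glo CYP2C9 system: proluciferin substrate with enzyme in mix containing 0.4% BSA, 10 min at room temperature, then NADPH regeneration solution added and incubated 1 h at 37C. Detection reagent stopped reaction; luminescence read after 20 min as RLU.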
Cytochrome P450 2C9 (Homo sapiens), sequence (P11712 whole entry, looked up): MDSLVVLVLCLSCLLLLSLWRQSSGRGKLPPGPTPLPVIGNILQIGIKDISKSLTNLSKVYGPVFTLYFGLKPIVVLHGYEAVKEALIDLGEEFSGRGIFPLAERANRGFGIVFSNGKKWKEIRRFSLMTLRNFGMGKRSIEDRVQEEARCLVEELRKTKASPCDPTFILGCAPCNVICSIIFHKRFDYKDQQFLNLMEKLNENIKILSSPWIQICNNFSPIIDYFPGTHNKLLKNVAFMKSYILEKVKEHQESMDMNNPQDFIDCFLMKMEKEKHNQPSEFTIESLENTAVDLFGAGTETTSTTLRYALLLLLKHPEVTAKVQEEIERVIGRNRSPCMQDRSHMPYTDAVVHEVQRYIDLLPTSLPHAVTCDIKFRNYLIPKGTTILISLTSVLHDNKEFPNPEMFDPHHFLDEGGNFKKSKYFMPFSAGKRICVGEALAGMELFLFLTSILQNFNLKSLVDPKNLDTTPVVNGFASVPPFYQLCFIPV
Take `CN(C)CCOC1=Cc2ccccc2Sc2ccc(Cl)cc21`: the “activity change, negative = inhibition” value is -10.6%.

Turning to `CCc1cccc2c(CCO)c[nH]c12`, the “activity change, negative = inhibition” value is -8.5%.

On to `COC(=O)C1=C(C)NC(C)=C(C(=O)OCCc2ccc(N3CCN(C(c4ccccc4)c4ccccc4)CC3)cc2)C1c1cccc([N+](=O)[O-])c1` (centres undefined), for which the Potency was 550 nM (active).

With `CCN(CC)CC(=O)Oc1ccc(NC(C)=O)cc1`, the “activity change, negative = inhibition” value was 13.1%.

As for `COc1ccc2cc(C=O)ccc2c1`, the Potency was 12300 nM (active).

On to `Cc1ccc(CCn2c3c(c4cc(Cl)ccc42)CN(C)CC3)cn1`, for which the “activity change, negative = inhibition” value is 1.12%.

On to `COc1c(N2C[C@@H]3CCCN[C@@H]3C2)c(F)cc2c(=O)c(C(=O)O)cn(C3CC3)c12`, for which the “activity change, negative = inhibition” value was 7.69%.

In the case of `COC(=O)c1cc(Cl)ccc1OC`, the “activity change, negative = inhibition” value was 11.6%.

With `CCOCCn1c(C2CCN(CCc3ccc(C(C)(C)C(=O)O)cc3)CC2)nc2ccccc21`, the “activity change, negative = inhibition” value was 12%.

For `Cc1ccc(C(=O)C(=O)O)cc1C`, the “activity change, negative = inhibition” value was -10.1%.

In the case of `CCOC(=O)[C@H](CCc1ccccc1)N[C@@H](C)C(=O)N(CC(=O)O)C1Cc2ccccc2C1`, the Potency was 19500 nM (active).

On to `O=C(O)CCCC[C@@H]1SC[C@@H]2NC(=O)N[C@@H]21`, for which the “activity change, negative = inhibition” value was 1.11%.

With `Cc1oc(=O)oc1COC(=O)[C@@H]1N2C(=O)[C@@H](NC(=O)[C@H](N)c3ccccc3)[C@H]2SC1(C)C`, the “activity change, negative = inhibition” value is -23.9%.

As to `C/C(=C(/OCCOc1ccc(Cl)cc1)c1ccc(Cl)cc1Cl)n1ccnc1`, the Potency is 550 nM (active).

Take `CN1C(=O)c2ccccc2C1=O`: the “activity change, negative = inhibition” value is 6.28% [at 115 µM].

In the case of `CN(C)CCN1CCN(c2cccc(Cl)c2)C1=O`, the “activity change, negative = inhibition” value was 0.969%.

As to `N#C/C(=C1/SC[C@@H](c2ccc(Cl)cc2Cl)S1)n1ccnc1`, the Potency was 436 nM (active).

With `Cc1cc(O)c(C)c(C)c1O`, the “activity change, negative = inhibition” value is -4.68%.

Consider `CCCN(CCC)C(=O)C(CCC(=O)OCCCN1CCN(CCOC(=O)Cc2c(C)n(C(=O)c3ccc(Cl)cc3)c3ccc(OC)cc23)CC1)NC(=O)c1ccccc1` (centres undefined), for which the Potency is 3470 nM (active).

Turning to `CC(=O)N1CCN(c2ccc(O)cc2)CC1`, the “activity change, negative = inhibition” value is -6.74%.

Turning to `O=C(O)c1ccccc1S`, the “activity change, negative = inhibition” value was 6.07%.

With `CO/N=C(/C(=O)N[C@@H]1C(=O)N2C(C(=O)OCOC(=O)C(C)(C)C)=C(C)CS[C@H]12)c1csc(N)n1`, the Potency was 17400 nM (active).

Regarding `C[C@@H](O[C@H]1OCCN(Cc2n[nH]c(=O)[nH]2)[C@H]1c1ccc(F)cc1)c1cc(C(F)(F)F)cc(C(F)(F)F)c1`, the Potency is 12100 nM (active).

For `CSCC[C@H](NC(=O)[C@H](Cc1c[nH]c2ccccc12)NC(=O)CCNC(=O)OC(C)(C)C)C(=O)N[C@@H](CC(=O)O)C(=O)N[C@@H](Cc1ccccc1)C(N)=O`, the “activity change, negative = inhibition” value is 10.1%.

Take `Nc1c(NC/C=C\COc2cc(CN3CCCCC3)ccn2)c(=O)c1=O`: the “activity change, negative = inhibition” value was -13.2% [at 23.9 µM].

As for `c1ccc2occc2c1`, the “activity change, negative = inhibition” value was 4.52% [at 115 µM].

Take `CCOc1ccccc1OCC1CNCCO1` (centres undefined): the “activity change, negative = inhibition” value was 4.01%.

For the molecule `Cc1nc(C2CCCCC2)c(-c2ccc(S(N)(=O)=O)c(F)c2)o1`, the Potency is 2190 nM (active).

For the molecule `CCO[C@H](Cc1ccc(OCCc2ccc(OS(C)(=O)=O)cc2)cc1)C(=O)O`, the “activity change, negative = inhibition” value was 8.8%.

`C/C(=N/NC(=O)c1ccncc1)C(=O)O`: the “activity change, negative = inhibition” value was -6.2%.

Consider `CCN1C(=O)c2ccccc2C1Nc1ccc(OCCN2CCCCC2)cc1` (centres undefined), for which the “activity change, negative = inhibition” value was 6.75%.

With `CCC(C(=O)OCCN1CCOC(c2ccccc2)C1C)c1ccccc1` (centres undefined), the Potency is 2190 nM (active).

Take `CCCCCCCCCCCCCC[N+](C)(C)C`: the “activity change, negative = inhibition” value was -29.4%.

As to `O=[N+]([O-])c1cncn1CCN1CCOCC1`, the “activity change, negative = inhibition” value is 18.1%.
